NFkB SMM: NF-kappa-B p105 (human) binding | P19838 | Small molecule microarray, anti-His fluorescence binding | calls only | actives 1.3% (n = 17,000);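 active = spot fluorescence over background significantly raised, with a chance value under 7% in all four replicate spots of the compound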;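 also: probe protein is his-tagged human p50 processed subunit at 1 µg/ml; raw spot fluorescence signals with no normalization applied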
Myc binder: binds human c-Myc on microarray | calls only | actives 1.5% (n = 17,000) | small molecule microarray, His-c-Myc binding, anti-His fluorescence;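 active = spot fluorescence over background with P-value below 7% in all four replicate spots, showing protein binding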;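 also: score is binary with 100 for all four spots passing and 0 otherwise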
Target sequence (P01106 whole entry, looked up): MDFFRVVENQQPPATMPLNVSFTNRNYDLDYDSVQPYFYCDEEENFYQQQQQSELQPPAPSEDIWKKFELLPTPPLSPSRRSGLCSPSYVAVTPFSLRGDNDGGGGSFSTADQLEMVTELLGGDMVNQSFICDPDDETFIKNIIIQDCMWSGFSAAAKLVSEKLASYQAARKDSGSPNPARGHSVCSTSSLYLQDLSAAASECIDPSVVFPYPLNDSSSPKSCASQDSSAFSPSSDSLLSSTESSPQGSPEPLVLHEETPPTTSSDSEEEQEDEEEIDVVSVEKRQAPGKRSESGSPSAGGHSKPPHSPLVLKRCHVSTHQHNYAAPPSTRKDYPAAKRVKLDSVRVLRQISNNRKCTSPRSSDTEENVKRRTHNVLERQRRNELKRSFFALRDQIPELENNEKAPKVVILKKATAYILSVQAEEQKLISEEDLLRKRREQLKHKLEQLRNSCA
STAT3 binder: binds human STAT3 on microarray; calls only; Small molecule microarray, His-STAT3 binding, anti-His fluorescence; P40763; actives 0.2% (n = 17,000); AID 624138;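 active = compounds whose four printed spots each show fluorescence over background unusually high for their array block, chance value under 7%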
p53 mut binder: binds human mutant p53 on microarray. small molecule microarray binding, anti-GST fluorescence. calls only. actives 0.4% (n = 17,000). AID 624136;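 active = compounds whose four printed spots each glow above background more than chance allows, each with a p-value under 7%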
* marks the source's active call; other numbers are inactive results; i = inactive; + = active, no number. Only some compounds are listed: those with a hit (about 2.1% of all), similar ones and a draw of the others.

SMILES	NFkB SMM	Myc binder	STAT3 binder	p53 mut binder
Cc1cccc(NC(=O)CCC(=O)O)c1	i	+	i	i
C[C@@H]1CCCCO[C@H](CN(C)C(=O)Nc2ccccc2)[C@@H](C)CN([C@@H](C)CO)C(=O)c2cc(NC(=O)CCC(F)(F)F)ccc2O1	i	+	i	i
C[C@@H]1CCCCO[C@H](CN(C)CC2CC2)[C@@H](C)CN([C@H](C)CO)C(=O)c2cc(NC(=O)Nc3cccc4ccccc34)ccc2O1	i	i	i	i
C[C@@H]1CN([C@@H](C)CO)C(=O)c2cc(NC(=O)Nc3cccc4ccccc34)ccc2O[C@@H](C)CCCCO[C@@H]1CN(C)CC1CCCCC1	+	+	i	i
C=CC1C(=C)CCC2C1CCC1C(C)(C(=O)O)CCCC21C (stereo unspecified)	i	i	i	i
CC(C)=CCC/C(C)=C/CC(O)/C(C)=C/Cc1cc(C(=O)O)ccc1O (stereo unspecified)	i	i	i	i
CC(C)(C)[C@@H]1C=C(C(=O)O)O[C@H](OCc2ccc(CO)cc2)C1	+	i	i	i
C[C@@H]1CN([C@@H](C)CO)C(=O)c2cc(NC(=O)c3ccncc3)ccc2O[C@@H](C)CCCCO[C@H]1CN(C)C(=O)CCC(F)(F)F	i	i	i	i
C[C@H](CCC(=O)O)[C@H]1CCC2[C@@H]3CC[C@@H]4C[C@H](O)CC[C@]4(C)C3C=C[C@@]21C (stereo partly specified)	+	i	i	i
C[C@H](CO)N1C[C@H](C)[C@H](CN(C)C(=O)Nc2ccccc2)OCCCC[C@H](C)Oc2ccc(NC(=O)CCC(F)(F)F)cc2C1=O	+	i	i	i
Cc1noc(C)c1NC(=O)Nc1ccc2c(c1)C(=O)N([C@H](C)CO)C[C@H](C)[C@@H](CN(C)C(=O)C1CCCCC1)OCCCC[C@@H](C)O2	i	i	i	i
Cc1cc(Cl)ccc1OC(C)C(=O)Nc1ccc(C(=O)Nc2ccccc2C(=O)O)cc1 (stereo unspecified)	i	+	i	i
CCCN(C)C[C@@H]1OCCCC[C@@H](C)Oc2ccc(NC(=O)Nc3cccc4ccccc34)cc2C(=O)N([C@H](C)CO)C[C@@H]1C	+	+	i	i
O=C1c2ccccc2C(=O)N1CC1CCN(Cc2cccc(OCCO)c2)CC1	i	+	i	i
COc1c(-c2ccccc2)oc2c(CC=C(C)C)c3c(c(OC)c2c1=O)C=CC(C)(C)O3	i	i	i	i
C=CCOC(=O)[C@H]1[C@@H]2C(=O)O[C@@H](c3ccccc3)[C@@H](c3ccccc3)N2[C@@H](c2ccc(OCCOC(=O)[C@@H]3C[C@@H]4C(=O)NCC(=O)N4[C@@H]3c3ccc(O)cc3)cc2)[C@]12C(=O)Nc1ccccc12	+	i	i	i
CC(=O)/C=C/C1(O)C(C)CCC2C(C)(C)CCCC21C (stereo unspecified)	i	i	i	i
CC(C)=CCN(C(=O)C#Cc1ccccc1)[C@H](CO)c1ccccc1	+	i	i	i
C[C@@H]1CN([C@H](C)CO)C(=O)Cc2cc(NC(=O)CCN3CCOCC3)ccc2O[C@H]1CN(C)Cc1ccc(-c2ccccc2)cc1	i	i	i	i
COC(=O)CCSc1nc2sc3c(c2c(=O)n1-c1cccc(C)c1)CC(C)(C)OC3	i	i	i	i
COc1ccc(OCC(=O)Nc2ccccc2-c2nc3ccccc3s2)cc1	i	i	i	i
Cc1ccc(N(C(C)C(N)=O)S(C)(=O)=O)cc1C (stereo unspecified)	i	i	i	i
COc1ccc([Si](C)(C)[C@H]2[C@H](CCO)O[C@@]3(C(=O)N(Cc4ccccc4)c4ccc(NC(=O)[C@H](C)O)cc43)[C@@H]2C)cc1	+	i	i	+
CC(C)NC(=O)Nc1ccc2c(c1)C(=O)N([C@@H](C)CO)C[C@H](C)[C@@H](CN(C)Cc1ccccc1)OCCCC[C@H](C)O2	+	+	i	i
Cc1cc(C)cc(N(CC(=O)Nc2c(C)cc(C)cc2C)S(C)(=O)=O)c1	i	i	i	i
SMILES	NFkB SMM	Myc binder	STAT3 binder	p53 mut binder
C=C1C2CCC3[C@]4(C)CCC[C@@](C)(C(=O)O)C4CC[C@]3(C2)[C@H]1OC(C)=O (stereo partly specified)	i	i	i	i
O=c1cc(-c2ccc(O)c(O)c2)oc2c(C3O[C@H](CO)[C@H](O)[C@H](O)[C@H]3O)c(O)cc(O)c12 (stereo partly specified)	i	i	i	i
NCCCN(Cc1ccco1)C1CCCC1	i	+	i	i
C[C@@H]1CCCCO[C@H](CN(C)C(=O)CCC(F)(F)F)[C@H](C)CN([C@@H](C)CO)C(=O)c2cc(NC(=O)c3ccncc3)ccc2O1	+	i	i	i
COC(=O)C(CC#Cc1ccc2c(c1)[C@]1(C(=O)N2)[C@H](C(N)=O)[C@H]2C(=O)O[C@H](c3ccccc3)[C@H](c3ccccc3)N2[C@@H]1c1ccccc1OCCO)C(=O)OC	i	i	i	+
CC(=O)O[C@@H]1CC[C@@]2(C)C(CC[C@@H](C)[C@]23Cc2c(O)cc4c(c2O3)CNC4=O)C1(C)C (stereo partly specified)	i	i	i	i
CC(C)NC(=O)Nc1cccc2c1O[C@H](CN(C)Cc1ccccc1)[C@H](C)CN([C@@H](C)CO)C2=O	i	i	i	i
Cc1cc2nc3c(=O)[nH]c(=O)nc-3n(C)c2cc1C=O	i	+	i	i
CC(C)NC(=O)Nc1ccc2c(c1)C(=O)N([C@@H](C)CO)C[C@@H](C)[C@H](CN(C)Cc1ccccc1)OCCCC[C@@H](C)O2	i	i	i	i
Cc1ccccc1OCCn1c(C(C)O)nc2ccccc21 (stereo unspecified)	i	i	i	i

Assay outcomes deposited in PubChem by Broad Institute.
